# “And” between values parts separate entries of the source, which are not always exact repeats. Identical values can stand only once. Screen size: about 5,500 compounds; about 2,000 (36%) were called active. Not shown: some 18% with an inconclusive outcome. Some of the results follow. Values without a mark were called inactive. Rule as the data show it: active = normalized growth mostly below about 0.91 (no sharp cut-off); inconclusive = no clear call, values can overlap the other calls; inactive = mostly above about 0.92.
# Assay: chemical genetic growth profiling, strain panel (AID 1159580);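 also: tested at 20 µM; growth read once vehicle control cultures reached saturation at 30 °C; 1 = growth at the plate median or of vehicle wells; lower values mean less growth of the strain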
# Conditions: growth OD
compound,measurement,setting,value
NCCc1cnc[nH]1,normalized growth,"S. cerevisiae deletion strains, locus YJR066W, strain TOR1, hits give low values",0.985
same,normalized growth,"S. cerevisiae deletion strains, locus YJR075W, strain HOC1, hits give low values",1.01
same,normalized growth,"S. cerevisiae deletion strains, locus YKL009W, strain mrt4, hits give low values",1.01
same,normalized growth,"S. cerevisiae deletion strains, locus YKL068W, hits give low values",1.01
same,normalized growth,"S. cerevisiae deletion strains, locus YKL085W, strain MDH1 (second series), hits give low values",1.01
same,normalized growth,"S. cerevisiae deletion strains, locus YKL085W, strain MDH1, hits give low values",1.01
same,normalized growth,"S. cerevisiae deletion strains, locus YKL160W, strain elf1, hits give low values",1.02
same,normalized growth,"S. cerevisiae deletion strains, locus YKL190W, strain CNB1, hits give low values",0.978
same,normalized growth,"S. cerevisiae deletion strains, locus YKR001C, strain vps1, hits give low values",1.01
same,normalized growth,"S. cerevisiae deletion strains, locus YKR026C, strain gcn3, hits give low values",1.02
same,normalized growth,"S. cerevisiae deletion strains, locus YKR091W, strain srl3, hits give low values",1.02
same,normalized growth,"S. cerevisiae deletion strains, locus YLL001W, strain dnm1, hits give low values",1.02
same,normalized growth,"S. cerevisiae deletion strains, locus YLL026W, hits give low values",1.02
same,normalized growth,"S. cerevisiae deletion strains, locus YLL041C, strain sdh2, hits give low values",1.02
same,normalized growth,"S. cerevisiae deletion strains, locus YLR027C, strain aat2, hits give low values",1.01
same,normalized growth,"S. cerevisiae deletion strains, locus YLR039C, strain RIC1, hits give low values",1.05
same,normalized growth,"S. cerevisiae deletion strains, locus YLR058C, strain SHM2, hits give low values",1.01
same,normalized growth,"S. cerevisiae deletion strains, locus YLR102C, strain apc9, hits give low values",1.02
same,normalized growth,"S. cerevisiae deletion strains, locus YLR113W, strain HOG1, hits give low values",0.985
same,normalized growth,"S. cerevisiae deletion strains, locus YLR221C, strain rsa3, hits give low values",1.05
same,normalized growth,"S. cerevisiae deletion strains, locus YLR258W, strain gsy2, hits give low values",1.02
same,normalized growth,"S. cerevisiae deletion strains, locus YLR262C, strain YPT6 (second series), hits give low values",1.06
same,normalized growth,"S. cerevisiae deletion strains, locus YLR262C, strain YPT6, hits give low values",1
same,normalized growth,"S. cerevisiae deletion strains, locus YLR268W, strain sec22, hits give low values",1.02
same,normalized growth,"S. cerevisiae deletion strains, locus YLR320W, strain mms22, hits give low values",1.04
same,normalized growth,"S. cerevisiae deletion strains, locus YLR330W, strain CHS5, hits give low values",1.01
same,normalized growth,"S. cerevisiae deletion strains, locus YLR342W, strain FKS1 (second series), hits give low values",0.997
same,normalized growth,"S. cerevisiae deletion strains, locus YLR342W, strain FKS1, hits give low values",1.02
same,normalized growth,"S. cerevisiae deletion strains, locus YLR357W, strain rsc2, hits give low values",1
same,normalized growth,"S. cerevisiae deletion strains, locus YLR370C, strain arc18, hits give low values",1.01
same,normalized growth,"S. cerevisiae deletion strains, locus YLR371W, strain rom2, hits give low values",1
same,normalized growth,"S. cerevisiae deletion strains, locus YLR384C, strain iki3, hits give low values",1.02
same,normalized growth,"S. cerevisiae deletion strains, locus YLR418C, strain cdc73, hits give low values",1.04
same,normalized growth,"S. cerevisiae deletion strains, locus YML016C, strain PPZ1, hits give low values",1.01
same,normalized growth,"S. cerevisiae deletion strains, locus YML032C, strain rad52, hits give low values",1.01
same,normalized growth,"S. cerevisiae deletion strains, locus YML120C, strain ndi1, hits give low values",1.02
same,normalized growth,"S. cerevisiae deletion strains, locus YML124C, strain tub3, hits give low values",1.01
same,normalized growth,"S. cerevisiae deletion strains, locus YMR058W, strain fet3, hits give low values",1.02
same,normalized growth,"S. cerevisiae deletion strains, locus YMR078C, strain ctf18, hits give low values",1.02
same,normalized growth,"S. cerevisiae deletion strains, locus YMR125W, strain sto1, hits give low values",1.02
same,normalized growth,"S. cerevisiae deletion strains, locus YMR129W, hits give low values",1.02
same,normalized growth,"S. cerevisiae deletion strains, locus YMR205C, strain PFK2, hits give low values",1.04
same,normalized growth,"S. cerevisiae deletion strains, locus YMR223W, strain ubp8, hits give low values",1.03
same,normalized growth,"S. cerevisiae deletion strains, locus YMR231W, strain pep5, hits give low values",1.01
same,normalized growth,"S. cerevisiae deletion strains, locus YMR307W, strain GAS1, hits give low values",0.923 and 0.999
same,normalized growth,"S. cerevisiae deletion strains, locus YNL067W, strain RPL9B, hits give low values",0.995
same,normalized growth,"S. cerevisiae deletion strains, locus YNL071W, strain lat1, hits give low values",1.02
same,normalized growth,"S. cerevisiae deletion strains, locus YNL128W, strain TEP1, hits give low values",1
same,normalized growth,"S. cerevisiae deletion strains, locus YNL153C, strain GIM3, hits give low values",0.778 (active)
same,normalized growth,"S. cerevisiae deletion strains, locus YNL175C, strain NOP13, hits give low values",0.381 (active)
same,normalized growth,"S. cerevisiae deletion strains, locus YNL183C, strain NPR1, hits give low values",0.962
same,normalized growth,"S. cerevisiae deletion strains, locus YNL197C, strain WHI3, hits give low values",0.662 (active)
same,normalized growth,"S. cerevisiae deletion strains, locus YNL209W, strain ssb2, hits give low values",1.02
same,normalized growth,"S. cerevisiae deletion strains, locus YNL233W, strain BNI4, hits give low values",1.01
same,normalized growth,"S. cerevisiae deletion strains, locus YNL248C, strain rpa49, hits give low values",1.02
same,normalized growth,"S. cerevisiae deletion strains, locus YNL250W, strain rad50, hits give low values",1.05
same,normalized growth,"S. cerevisiae deletion strains, locus YNL271C, strain bni1, hits give low values",1.03
same,normalized growth,"S. cerevisiae deletion strains, locus YNL298W, strain CLA4, hits give low values",1.02
same,normalized growth,"S. cerevisiae deletion strains, locus YNL307C, strain MCK1, hits give low values",1.02
same,normalized growth,"S. cerevisiae deletion strains, locus YNL322C, strain KRE1 (second series), hits give low values",1.03
same,normalized growth,"S. cerevisiae deletion strains, locus YNR049C, strain mso1, hits give low values",1.04
same,normalized growth,"S. cerevisiae deletion strains, locus YNR052C, strain pop2, hits give low values",1.01
same,normalized growth,"S. cerevisiae deletion strains, locus YOL012C, strain htz1",1.37
same,normalized growth,"S. cerevisiae deletion strains, locus YOL147C, strain pex11, hits give low values",1.02
same,normalized growth,"S. cerevisiae deletion strains, locus YOR001W, strain rrp6, hits give low values",1.01
same,normalized growth,"S. cerevisiae deletion strains, locus YOR061W, strain CKA2, hits give low values",1.01
same,normalized growth,"S. cerevisiae deletion strains, locus YOR069W, strain VPS5, hits give low values",1
same,normalized growth,"S. cerevisiae deletion strains, locus YOR070C, strain gyp1, hits give low values",1.02
same,normalized growth,"S. cerevisiae deletion strains, locus YOR080W, strain dia2, hits give low values",1.01
same,normalized growth,"S. cerevisiae deletion strains, locus YOR083W, strain WHI5 (second series), hits give low values",0.582 (active)
same,normalized growth,"S. cerevisiae deletion strains, locus YOR083W, strain WHI5, hits give low values",1.03
same,normalized growth,"S. cerevisiae deletion strains, locus YOR106W, strain vam3, hits give low values",1
same,normalized growth,"S. cerevisiae deletion strains, locus YOR136W, strain idh2, hits give low values",1.02
same,normalized growth,"S. cerevisiae deletion strains, locus YOR144C, strain elg1, hits give low values",1.01
same,normalized growth,"S. cerevisiae deletion strains, locus YOR184W, strain ser1, hits give low values",1.02
same,normalized growth,"S. cerevisiae deletion strains, locus YOR231W, strain MKK1, hits give low values",1
same,normalized growth,"S. cerevisiae deletion strains, locus YOR265W, strain rbl2, hits give low values",1.02
same,normalized growth,"S. cerevisiae deletion strains, locus YOR270C, strain vph1, hits give low values",1.07
same,normalized growth,"S. cerevisiae deletion strains, locus YOR290C, strain snf2, hits give low values",0.969
same,normalized growth,"S. cerevisiae deletion strains, locus YOR316C, strain cot1, hits give low values",1.02
same,normalized growth,"S. cerevisiae deletion strains, locus YPL051W, strain arl3, hits give low values",1
same,normalized growth,"S. cerevisiae deletion strains, locus YPL078C, strain atp4, hits give low values",1.02
same,normalized growth,"S. cerevisiae deletion strains, locus YPL106C, strain sse1, hits give low values",1.03
same,normalized growth,"S. cerevisiae deletion strains, locus YPL240C, strain hsp82, hits give low values",1.01
same,normalized growth,"S. cerevisiae deletion strains, locus YPL241C, strain CIN2, hits give low values",1
same,normalized growth,"S. cerevisiae deletion strains, locus YPR119W, strain clb2, hits give low values",1.01
same,normalized growth,"S. cerevisiae deletion strains, locus YPR141C, strain kar3, hits give low values",1.01
same,normalized growth,"S. cerevisiae deletion strains, locus YPR163C, strain tif3, hits give low values",1.03
same,normalized growth,"S. cerevisiae deletion strains, locus YPR167C, strain met16, hits give low values",1.02
same,normalized growth,"S. cerevisiae deletion strains, strain wtn01, hits give low values",1.01
same,normalized growth,"S. cerevisiae strains, strain wild type, hits give low values",0.988

# Reference: PubChem BioAssay AID1159580 (chemical genetic matrix, 2015)
